# Data reported in publication PMC5540273 (PLoS ONE, 2017).
# “And” between values parts separate entries of the source, which are not always exact repeats. Equal entries are not always repeated. Where two headings read alike, the source gives them in different places.
# Tests used:
# TAOK3 = details: concentration: 1 μM, replicates: in singlicate; n = 1
# TBK1 = details: n = 1
# TEC = details: concentration: 1 μM, replicates: in singlicate; n = 1
# TESK1 = details: concentration: 1 μM, replicates: in singlicate; n = 1
# TGFBR1 = details: n = 1
# TGFBR2 = details: concentration: 1 μM, replicates: in singlicate; n = 1
# TIE1 = details: n = 1
# TIE2 = test system: T1, TIE2; details: concentration: 1 μM, replicates: in singlicate; n = 1
# T1 construct: gene TEK
# TLK1 = details: n = 1
# TLK2 = details: concentration: 1 μM, replicates: in singlicate; n = 1
# [1] = concentration: 1 μM, replicates: in singlicate
# [2] = concentration: 1 μM,replicates: in singlicate, 1 µM
# 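Note: KINOMEscan kinase panel screen.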
Compound,%Inh (TAOK3) [%],%Inh (TBK1; [1]) [%],%Inh (TEC) [%],%Inh (TESK1) [%],%Inh (TGFBR1; [1]) [%],%Inh (TGFBR2) [%],%Inh (TIE1; [1]) [%],%Inh (TIE2) [%],%Inh (TLK1; [1]) [%],%Inh (TLK2) [%],%Inh (TBK1; [2]),%Inh (TGFBR1; [2]),%Inh (TIE1; [2]),%Inh (TLK1; [2]),%Inh (TGFBR1; 1 µM) [%]
Cc1ccc(NC(=O)Nc2cc(C(C)(C)C)nn2-c2ccccc2)cc1 [GSK1014915],0,0,11,13,18,1,9,0,2,0,–,–,–,–,–
Cn1ccc2ncnc(Oc3cccc(C(=O)Nc4ccccc4)c3)c21,0,0,11,0,8,0,0,0,5,7,–,–,–,–,–
CCn1c(-c2cccnc2O)nc2cnccc21 [SB-736715],0,0,0,0,0,0,0,6,0,0,–,–,–,–,–
Fc1cccc(COc2nnc(-c3ccc4c(c3)CCO4)o2)c1,0,0,33,0,10,0,7,0,25,0,–,–,–,–,–
Cn1ccc2ncnc(Oc3ccc(Nc4nc5ccccc5[nH]4)cc3)c21,0,0,0,0,0,0,5,0,0,0,–,–,–,–,–
CS(=O)(=O)c1ccc(-c2nc3n(c2-c2ccncc2)CCC3)cc1 [SKF-105942],0,27,7,1,15,0,8,0,0,0,–,–,–,–,–
CN1C(=O)C(Nc2ccc(Cl)c(C(=O)O)c2)=C(c2ccc(Cl)cc2)C1=O [SB-404290],19,27,0,0,0,0,0,14,0,0,–,–,–,–,–
COC(=O)c1c(-c2ccccc2)c2cc(C(=O)O)ccc2c(=O)n1Cc1ccccc1,0,6,0,0,21,8,0,18,10,0,–,–,–,–,–
COc1ccccc1CNC(=O)c1cc(C(=O)c2ccccc2C)c[nH]1 [GSK364507],0,19,0,36,9,0,0,0,0,0,–,–,–,–,–
Cl.O=C(Nc1cccc(-c2nn3ncccc3c2-c2ccnc(Nc3cccnc3)n2)c1)c1c(F)cccc1F [GSK312879],7,0,13,0,0,0,34,1,0,0,–,–,–,–,–
O=C(Nc1n[nH]c2cc(-c3cccc(F)c3F)ccc12)C1CC1 [SB-733894],16,18,4,8,1,14,0,17,0,5,–,–,–,–,–
CCn1c(-c2ccccn2)nc2cnccc21 [SB-736398],0,0,0,0,21,10,0,0,0,0,–,–,–,–,–
Fc1cc(Cl)ccc1Nc1ccnc2cc(I)ccc12 [GW551191],0,11,22,12,17,50,0,0,21,0,–,–,–,–,–
Cc1cccc(-c2nc(-c3ccc(S(C)(=O)=O)cc3)sc2-c2ccnc(NCCc3ccccc3)c2)c1,0,24,0,11,26,0,14,19,6,4,–,–,–,–,–
COc1cc2ncn(-c3cc(OCC4CCCO4)c(C(N)=O)s3)c2cc1OC (centres unmarked) [GSK204607],0,23,0,0,4,0,0,0,0,11,–,–,–,–,–
O=C1NC(=O)C(N2CCc3ccccc32)=C1c1ccccc1Cl [SB-373598],15,19,0,27,9,10,13,6,8,4,–,–,–,–,–

Compound,%Inh (TAOK3) [%],%Inh (TBK1; [1]) [%],%Inh (TEC) [%],%Inh (TESK1) [%],%Inh (TGFBR1; [1]) [%],%Inh (TGFBR2) [%],%Inh (TIE1; [1]) [%],%Inh (TIE2) [%],%Inh (TLK1; [1]) [%],%Inh (TLK2) [%],%Inh (TBK1; [2]),%Inh (TGFBR1; [2]),%Inh (TIE1; [2]),%Inh (TLK1; [2]),%Inh (TGFBR1; 1 µM) [%]
O=C(Nc1n[nH]c2nc(-c3nccs3)c(Br)cc12)C1CCCC1 [SB-742609],0,0,0,43,31,0,14,0,0,0,–,–,–,–,–
COc1ccccc1-c1ccc2c(NC(=O)C3CC3)n[nH]c2n1 [SB-711239],0,26,0,8,14,1,6,11,0,2,–,–,–,–,–
O=C(Nc1ccccc1)Nc1cccc(Oc2ccc3nccn3n2)c1,0,10,0,0,5,9,0,92.4,17,0,–,–,–,–,–
CSc1nn2c(=O)cc(N3CCOCC3)nc2n1Cc1cccc(C(F)(F)F)c1C [GSK2363608],0,–,7,19,–,0,–,0,–,0,20% and 5%,11% and 17%,0% and 2%,8% and 0%,–
Cc1cc(NCC(c2ccccc2)c2ccccc2)nc(NCc2ccc(C(F)(F)F)cc2)n1 [GW497681],0,22,0,13,22,0,0,0,9,0,–,–,–,–,–
COc1cccc(-c2cc(-c3c[nH]nc3-c3ccccn3)ccn2)c1 [GW680338],0,0,0,15,–,32,0,0,0,0,–,–,–,–,54
Fc1cc(Cl)ccc1Nc1ccnc2cc(-c3ccc(CN4CCCCC4)o3)ccc12 [GW560116],0,14,5,19,0,0,0,0,0,0,–,–,–,–,–
COc1cc2nccc(Nc3ccc(NC(=O)c4ccc(C)cc4)c(O)c3)c2cc1OC.Cl [GW440132],0,0,3,25,0,0,6,0,0,0,–,–,–,–,–
O=C(Nc1ccc2c(c1)OCO2)NC1CCN(c2ccnc(Nc3ccc(F)cc3)n2)C1 (centres unmarked) [GSK1379724],0,0,7,32,28,0,0,0,0,0,–,–,–,–,–
NC(=O)c1nnc2ccccc2c1N,3,40,0,6,1,0,14,98.7,14,0,–,–,–,–,–
COC(=O)c1c(-c2ccccc2)c2cc(OC)ccc2c(=O)n1Cc1ccccc1,0,0,14,20,17,0,3,0,23,0,–,–,–,–,–
Cc1ccc(-c2cc(-c3c[nH]nc3-c3ccccn3)ccn2)cc1 [GW684088],0,26,0,0,–,77,0,13,24,10,–,–,–,–,89
Cl.NC(=O)c1cccc(Nc2nccc(Nc3ccc(Oc4cccc(Cl)c4)c(Cl)c3)n2)c1 [GW659008],0,7,10,40,0,12,12,1,0,0,–,–,–,–,–
Cc1ccc(NC(=O)Nc2cccc(Cl)c2)cc1-c1ccc(C(=O)Nc2ccncc2)cc1 [GSK1398468],0,5,13,18,30,0,0,0,0,12,–,–,–,–,–
Cn1ccc2ncnc(Oc3ccc(NC(=O)Nc4ccccc4)cc3)c21,0,30,0,1,0,0,0,0,2,0,–,–,–,–,–
COc1ccc(C2=C(Nc3cccc(C(=O)O)c3)C(=O)NC2=O)cc1 [SB-390765],23,11,10,12,1,0,7,21,1,0,–,–,–,–,–
